A short description of test [1]: qHTS assay for small molecule agonists of the p53 signaling pathway (AID 651631; calls by dose curve; further: nearly all actives have a fitted effect of over 15% in size). In short, it runs like this:
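p53RE-bla HCT-116 cells; compounds 16 h, 37 °C; LiveBLAzer B/G FRET substrate 2 h RT; fluorescence intensity read-out, qHTS format.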

Test [2] can be described thus: qHTS assay for small molecules that induce genotoxicity in human embryonic kidney cells expressing luciferase-tagged ATAD5 (AID 651632). Further: nearly all actives have a fitted effect of over 15% in size. An outline of the steps: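 Luminescent reporter readout, HEK293T ATAD5-luc line: 16 hr drug exposure (37C, 5% CO2) followed by Amplite, 30 min RT.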
A short description of test [3]: qHTS assay for small molecule agonists of the p53 signaling pathway - cell viability (AID 651633; calls by dose curve;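 further: p53RE-bla HCT reporter cells with a stable beta-lactamase p53 reporter; series mostly up to about 83 µM; nearly all actives have a fitted effect of over 30% in size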). An outline of the steps: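 p53RE-bla cells, seeded at 4,000 per well and rested 5 h at 37 C/5% CO2, received compounds in DMSO for 16 h at 37 C. CellTiter-Glo was then added, and luminescence was read after 30 min at room temperature to gauge cytotoxicity.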
Test [4] can be described thus: qHTS assay for small molecules that induce genotoxicity in human embryonic kidney cells expressing luciferase-tagged ATAD5 - cell viability (AID 651634; calls by dose curve; further: nearly all actives have a fitted effect of over 25% in size). An outline of the steps:
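Viability read: CellTiter-Fluor fluorescence, 30 min at 37C. Cells: HEK293T, luciferase-tagged ATAD5. Exposure: 15.5 hr, 37C, 5% CO2, compound or DMSO vehicle.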

Test [5] is described as follows: qHTS assay for small molecule disruptors of the mitochondrial membrane potential - cell viability (AID 720634; calls by dose curve;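 further: human HepG2 liver cancer cells; series mostly up to about 83 µM; nearly all actives have a fitted effect of over 20% in size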). In short, it runs like this: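 HepG2, 1 hr compound, 37 C. ATP luminescence via CellTiter-Glo, 30 min RT, same well as m-MPI.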
The nature of test [6]: qHTS assay to test for compound auto fluorescence at 590 nm (red) in HepG2 cells (AID 720674). In short, it runs like this: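 Rose Bengal sodium served as the red fluorophore standard. HepG2 monolayers (overnight attachment, MEM with 10% FBS) were exposed to test compounds for 1 hr at 37 C and read at Ex 540/Em 590 nm.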
Test [7] in a line: qHTS assay to test for compound auto fluorescence at 535 nm (green) in HepG2 cells (AID 720675).
The nature of test [8]: qHTS assay to test for compound auto fluorescence at 460 nm (blue) in HEK293 cells (AID 720678). In short, it runs like this:
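HEK293 cells (2,000 per well, medium with 10% dialyzed FBS) attached for 4-5 hr at 37C, then received compound and stood overnight at 37C, 5% CO2. Blue fluorescence was read at Ex/Em 405/460 nm and expressed relative to triamterene.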

A short description of test [9]: qHTS assay to test for compound auto fluorescence at 590 nm (red) in HEK293 cells (AID 720679). An outline of the steps:
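HEK293 cells (2,000/well, medium with 10% dialyzed FBS) attached for 4-5 hr at 37C, received 23 nL compound and were incubated overnight at 37C, 5% CO2. Red fluorescence was then read at 540/590nm Ex/Em, referenced to Rose Bengal sodium.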

Test [10] in a line: qHTS assay to test for compound auto fluorescence at 535 nm (green) in HEK293 cells (AID 720680).
Test [11] in a line: qHTS assay to test for compound auto fluorescence at 460 nm (blue) in HEK293 cell free culture (AID 720681). An outline of the steps:
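Test compounds were pinned into cell-free culture medium (DMEM with 10% FBS) and fluorescence was read directly at Ex/Em 405/460 nm. Signals were expressed as fluorescence equivalents of triamterene, with DMSO vehicle as control.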

Test [12] is described as follows: qHTS assay to test for compound auto fluorescence at 535 nm (green) in HEK293 cell free culture (AID 720682). An outline of the steps:
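Cell-free medium (DMEM, 10% FBS) receives compound or DMSO by pintool. Plate read directly at Ex 485/Em 535 nm. Signal converted to fluorescein equivalency.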

A short description of test [13]: qHTS assay to test for compound auto fluorescence at 590 nm (red) in HEK293 cell free culture (AID 720683). In short, it runs like this: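 Tox21 10K library compounds were pinned into cell-free DMEM with 10% FBS and fluorescence was read at excitation 540 nm. Activity is expressed as Rose Bengal sodium equivalency.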
A short description of test [14]: qHTS assay to test for compound auto fluorescence at 460 nm (blue) in HepG2 cell free culture (AID 720685). In short, it runs like this: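 Compound (23 nL) or DMSO pinned into cell-free MEM with 10% FBS; blue fluorescence read at 405/460 nm excitation/emission, expressed as auto-fluorescence equivalency to triamterene.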
Test [15] in a line: qHTS assay to test for compound auto fluorescence at 535 nm (green) in HepG2 cell free culture (AID 720686).
Test [16] in a line: qHTS assay to test for compound auto fluorescence at 460 nm (blue) in HepG2 cells (AID 720687). An outline of the steps:
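Cells (2,000/well in MEM with 10% FBS) attached overnight at 37 C, then were exposed to compound or DMSO for 1 hr at 37 C, 5% CO2. Fluorescence read at Ex/Em 405/460 nm, expressed as triamterene-equivalent signal.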

The nature of test [17]: qHTS assay for small molecule disruptors of the mitochondrial membrane potential (AID 720635). In short, it runs like this: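 HepG2 cells (2,000/well) attached overnight at 37C, then took compound for 1 hr at 37C, 5% CO2. Mito-MPS dye was added for 30 min; fluorescence was read at 490/535 nm (monomers) and 540/590 nm (aggregates).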
A short description of test [18]: qHTS assay to test for compound auto fluorescence at 590 nm (red) in HepG2 cell free culture (AID 720684). In short, it runs like this: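 Red fluorescence (540 nm excitation, 590 nm emission) was measured after compound transfer into cell-free MEM supplemented with 10% FBS. Values are equivalencies against Rose Bengal sodium.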
Test [19] has as its target Glucocorticoid receptor (Homo sapiens) (UniProt P04150). The test can be described thus: qHTS assay to identify small molecule agonists of the glucocorticoid receptor (GR) signaling pathway (AID 720691; active means well fitted activation curve with a large enough effect in the signal ratio in the repeat runs, not every such curve was filed as active; the % refers to the signal ratio; further: potency means the concentration at half of the fitted maximal effect). In short, it runs like this:
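qHTS in GR-bla HeLa cells: 4 h settling at 37 C/5% CO2, 18 h compound incubation at 37 C, 2 h LiveBLAzer B/G FRET substrate at room temperature, fluorescence intensity measured.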

Test [20] shares this target. Kind of test: qHTS assay to identify small molecule antagonists of the glucocorticoid receptor (GR) signaling pathway (AID 720692; active means well fitted inhibition curve with a large enough effect in the signal ratio in the repeat runs, not every such curve was filed as active; the % refers to the signal ratio). An outline of the steps:
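Inhibition of glucocorticoid signalling is measured in HeLa cells with a GRE-controlled beta-lactamase reporter; cells are co-treated with compound and 5 nM dexamethasone (final) for 18 h before FRET substrate readout.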

Results filed as inconclusive are left out. The source made the active and inactive calls. Unless noted, the call rests on the fitted dose curve; in most records, active means well fitted curve in the direction sought with a large enough effect in the repeat runs; inconclusive means weak or mixed curves; inactive means no such curve, though single readings can be large; an effect the other way counts as inactive or inconclusive.

Glucocorticoid receptor (Homo sapiens), sequence (P04150 whole entry, looked up): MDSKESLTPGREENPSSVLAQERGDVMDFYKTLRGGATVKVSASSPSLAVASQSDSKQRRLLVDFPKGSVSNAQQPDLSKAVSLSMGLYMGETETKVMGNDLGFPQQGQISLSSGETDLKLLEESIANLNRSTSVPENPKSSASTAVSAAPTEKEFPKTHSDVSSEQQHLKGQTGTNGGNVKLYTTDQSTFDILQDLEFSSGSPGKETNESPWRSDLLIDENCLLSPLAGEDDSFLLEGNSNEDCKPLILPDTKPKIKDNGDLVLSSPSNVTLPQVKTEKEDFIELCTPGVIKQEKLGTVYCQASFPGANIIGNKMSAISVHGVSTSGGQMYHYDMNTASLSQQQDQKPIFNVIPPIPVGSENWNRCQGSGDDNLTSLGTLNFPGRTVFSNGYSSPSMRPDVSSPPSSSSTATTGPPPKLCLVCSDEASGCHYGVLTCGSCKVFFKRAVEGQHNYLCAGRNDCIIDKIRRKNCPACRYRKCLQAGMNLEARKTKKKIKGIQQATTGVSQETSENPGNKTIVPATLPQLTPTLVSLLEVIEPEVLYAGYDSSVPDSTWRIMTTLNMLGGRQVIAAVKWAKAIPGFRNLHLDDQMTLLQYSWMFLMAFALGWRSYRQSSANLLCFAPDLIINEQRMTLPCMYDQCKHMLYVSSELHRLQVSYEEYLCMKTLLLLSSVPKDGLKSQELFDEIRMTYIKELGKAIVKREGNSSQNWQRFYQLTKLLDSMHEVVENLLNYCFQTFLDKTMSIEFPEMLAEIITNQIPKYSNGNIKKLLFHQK

Consider `C=C[Si](OC(=C)C)(OC(=C)C)OC(=C)C`, for which the outcome in [1], in test [3], in test [6], in [7], in test [8] and in test [9] was inactive. Also, the molecule was called inactive in [10], in test [11], in test [12], in test [13], in [14] and in test [15]. Further, the outcome in test [16] was inactive. For the same molecule, the Potency result in [2], in test [4] and in [5] was “inactive” throughout.
On to `CCOC(=O)C(=O)OCC`, for which the molecule was called inactive in test [1], in test [3], in test [6], in [7], in test [8] and in test [9]. Moreover, the call in [10], in [11], in test [12], in [13], in test [18] and in [14] was inactive. The molecule was classed as inactive in [15] and in test [16]. The Potency result in test [2], in test [4], in test [17], in [19] and in [20] was “inactive” each time.
With `COc1ccc2c(c1)c(CC(=O)OCC(=O)O)c(C)n2C(=O)c1ccc(Cl)cc1`, the molecule was called inactive in test [1], in test [3], in [6], in test [7], in test [8] and in [9]. Moreover, the result in [10], in [11], in [12], in test [13], in test [18] and in test [14] was inactive. The result in test [15] and in [16] was inactive. In addition, the Potency result in [2], in test [4] and in test [19] was “inactive” each time.
`CCN1CCC[C@H]1CNC(=O)c1c(O)c(Cl)cc(Cl)c1OC`: the outcome in test [1], in test [3], in [6], in test [7], in test [8] and in test [9] was inactive. Also, the result in test [10], in [11], in [12], in test [13], in [18] and in test [14] was inactive. In addition, the outcome in [15] and in test [16] was inactive. The Potency result in test [2] and in test [4] was “inactive” in each case.
Consider `NC(=O)c1ccc([N+](=O)[O-])cc1`, for which the molecule was classed as inactive in test [1], in [3], in test [6], in test [7], in [8] and in test [9]. Also, the molecule was called inactive in [10], in test [11], in test [12], in test [13], in test [18] and in [14]. For the same molecule, the call in test [15] and in test [16] was inactive. Also, the Potency result in test [2], in test [4], in [19] and in test [20] was “inactive” in each case.
With `CCC(C)C1CCCCC1=O` (stereo not given), the result in test [1], in test [3], in [6], in test [7], in test [8] and in test [9] was inactive. The molecule was classed as inactive in test [10], in test [11], in test [12], in [13], in test [18] and in [14]. Further, the call in test [15] and in test [16] was inactive. Further, the Potency entry in test [2], in test [4] and in test [17] was “inactive” each time.
Turning to `C[C@H]1C[C@@H](O)CC(C)(C)C1`, the call in test [1], in [3], in test [6], in test [7], in test [8] and in test [9] was inactive. In addition, the outcome in test [10], in [11], in test [12], in [13], in test [18] and in test [14] was inactive. The outcome in test [15] and in test [16] was inactive. In addition, the Potency entry in test [2], in [5], in [17], in [19] and in [20] was “inactive” each time.
On to `NS(=O)(=O)c1cc(C(=O)O)cc(N2CCCC2)c1Oc1ccccc1`, for which the molecule was called inactive in test [1], in [3], in [6], in test [7], in test [8] and in [9]. For the same molecule, the molecule was called inactive in test [10], in test [11], in test [12], in [13], in test [18] and in [14]. For the same molecule, the outcome in test [15] and in test [16] was inactive. Further, the Potency result in test [2], in test [5] and in test [20] was “inactive” each time. For the same molecule, the Potency in test [19] is 9.1 µM (active).

The values above are taken from PubChem BioAssay (Tox21).
